High-throughput results deposited in PubChem by National Center for Advancing Translational Sciences (NCATS).
Shown are actives, neighbours in structure and some others; about 5.7% of the full set was active somewhere.
Nrf2 inh – Nrf2 qHTS screen for inhibitors | hit rate 2.1% among 360,000 | AID 504444, 2011 | Potency, µM (series often up to 46 µM), for inactives: top-dose activity change, negative = inhibition, usual class: inhibitors | A549 ARE-Fluc reporter, luciferase luminescence, 18-24 h; further: potency means the concentration at half of the fitted maximal effect; nearly all actives have a fitted effect of over 60% in size
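Nrf2 activity is the BugLite luminescence, read 15 min after reagent at room temperature, following CellTiter-Fluor cytotoxicity readout (30 min, 37C). Compound titrations were applied for 18-24 h to 5000 A549 ARE_Fluc cells/well in 5% FBS OPTI-MEM.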
KB-V1 MDR tox – qHTS assay for MDR1-selective chemotherapeutics: Primary screen using the drug-selected MDR subline cells KB-V1. hit rate 3.4% among 400,000. KB-V1 MDR cells viability, CellTiter-Glo, 72 h. AID 1347076, 2019. Potency, µM (highest dose often 46.1 µM), hits mostly cytotoxic; further: potency means the concentration at half of the fitted maximal effect; nearly all actives have a fitted effect of over 60% in size
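KB-V1 cells (P-gp-expressing MDR subline of KB-3-1) in phenol-red-free DMEM with 10% FBS were exposed to library compounds over a concentration series for 72 h at 37 degrees C. Viability read by CellTiter-Glo luminescence; concentration-effect curves fitted after normalization.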
KB-3-1 cytotox – qHTS assay for MDR1-selective chemotherapeutics: Primary screen using the parental adenocarcinoma cell KB-3-1; AID 1347075, 2019; hit rate 1.4% among 400,000; Potency, µM (highest dose often 46.1 µM), most hits filed as cytotoxic; KB-3-1 viability, CellTiter-Glo ATP luminescence, 72 h; further: potency means the concentration at half of the fitted maximal effect; nearly all actives have a fitted effect of over 60% in size
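Luminescent ATP read-out (CellTiter-Glo) measures survival of drug-naive KB-3-1 cells after 72 h compound exposure at 37 °C. Titration series was screened from lowest to highest concentration, with DMSO vehicle plates as background controls.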
Giardia kill – Small Molecules that selectively kill Giardia lamblia: qHTS; AID 540267, 2011; Giardia lamblia trophozoite viability; hit rate 0.15% among 340,000; activity change, % at 7.66 µM, hits read low; in the data active means activity change below about -80%; inconclusive means between about -30% and that limit;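 further: parasites exposed to compound for two days anaerobically before the ATP read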
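Killing of trophozoites was scored by loss of ATP luminescence after a 48 hrs anaerobic exposure to compounds at 37 deg C, using 100 cells per well.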
PI4K2A inh – qHTS for small molecular inhibitors of PI4K2A; activity change, negative = inhibition, % at 76.9 µM; hit rate 0.13% among 420,000; purified PI4K2A, ADP-Glo luminescence, 1 h; stronger effect = lower value; Phosphatidylinositol 4-kinase type 2-alpha (Homo sapiens), Q9BTU6; AID 1346378, 2018; in the data active means activity change below about -50%; inconclusive means mostly about -30% to -49%;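 further: -100% = wells without enzyme as full effect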
Target sequence (Q9BTU6 whole entry, looked up): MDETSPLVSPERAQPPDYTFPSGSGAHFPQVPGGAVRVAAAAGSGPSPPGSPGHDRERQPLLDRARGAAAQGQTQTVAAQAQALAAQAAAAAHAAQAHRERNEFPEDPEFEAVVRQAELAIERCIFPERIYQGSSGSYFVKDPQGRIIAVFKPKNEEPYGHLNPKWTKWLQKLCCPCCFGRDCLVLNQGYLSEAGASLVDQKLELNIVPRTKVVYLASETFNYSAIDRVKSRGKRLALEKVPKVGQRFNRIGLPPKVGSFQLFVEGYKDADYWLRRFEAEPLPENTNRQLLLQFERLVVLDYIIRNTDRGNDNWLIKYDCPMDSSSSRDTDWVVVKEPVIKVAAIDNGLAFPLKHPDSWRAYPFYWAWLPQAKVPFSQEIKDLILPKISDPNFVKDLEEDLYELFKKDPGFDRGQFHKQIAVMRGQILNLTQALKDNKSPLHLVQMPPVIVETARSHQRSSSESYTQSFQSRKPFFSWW
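ADP-Glo luminescence measured ADP generated by PI4K2A enzyme (4 ug/mL before mixing) with 1.2 mM PI substrate (pre-mix) and 300 microM ATP (pre-mix). Tris pH7.5 buffer with MgCl2, Triton X-100; 1 h reaction at ambient temperature.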
A549 viability – Nrf2 qHTS screen for inhibitors: counterscreen for cytotoxicity; A549 ARE-Fluc cells, CellTiter-Fluor viability, 18-24 h; Potency, µM (top dose mostly 46 µM), without a hit: at the top dose activity change, negative = cytotoxicity, actives largely listed as inhibitors; hit rate 0.16% among 390,000; AID 504648, 2011; further: potency means the concentration at half of the fitted maximal effect
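A549 ARE_Fluc cells in 5% FBS OPTI-MEM were exposed to compounds in concentration-response for 18-24 h at 37 deg C. Viability was read by CellTiter-Fluor fluorescence (Ex 405/Em 525) after 30 min, before the luciferase read.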
The depositor's hits bear a star; ! = repeats disagree. Unless noted, the call rests on the fitted dose curve; in most records, active means well fitted curve in the direction sought with a large enough effect; inconclusive means small, poorly fitted or top-dose-only effect, or another doubt; inactive means no such curve, though single readings can be large; an effect the other way counts as inactive or inconclusive. Unless noted, on the % scale 0 is the no-effect control and ±100 the full control effect.

How did O=c1c2c(-c3ccco3)csc2nc(SCc2cn3cccnc3n2)n1-c1ccccc1 do in these assays?
Nrf2 inh: inconclusive; KB-V1 MDR tox: inactive; KB-3-1 cytotox: inactive; Giardia kill: -6.1; PI4K2A inh: -58.2*; A549 viability: -7.5%

How did CCn1cc(C(=O)O)c(=O)c2cc(F)c(N/N=C/c3ccccc3[N+](=O)[O-])cc21 do in these assays?
Nrf2 inh: 4.5%; KB-V1 MDR tox: 13µM*; KB-3-1 cytotox: inactive; Giardia kill: 2.4; PI4K2A inh: 3.3; A549 viability: 0.8%

What do the screens show for `Cc1cccc(Nc2nc(-c3ccccn3)cs2)n1`?
Nrf2 inh: 23.1%; KB-V1 MDR tox: 0.517µM*; KB-3-1 cytotox: 9.2µM*; Giardia kill: 3.7; PI4K2A inh: -1.8; A549 viability: -12.3%

What do the screens show for `CC(=O)Nc1ccc(Nc2cc(C)nc3c(-c4ccccc4)cnn23)cc1`?
Nrf2 inh: inconclusive; KB-V1 MDR tox: 16.4µM*; KB-3-1 cytotox: inconclusive; Giardia kill: -15.7; PI4K2A inh: 3.2; A549 viability: 0.6%

Results for COc1ccc(-c2nnc3n2N=C(c2cccc([N+](=O)[O-])c2)CS3)cc1 ?
PI4K2A inh: -1.8

How did Cc1nc2c(-c3ccc(Cl)cc3)c(C)[nH]n2c(=O)c1Cc1ccccc1 do in these assays?
Nrf2 inh: 14.6µM*; KB-V1 MDR tox: inconclusive; KB-3-1 cytotox: inactive; Giardia kill: 0.2; PI4K2A inh: 1.1; A549 viability: inconclusive

Results for CC(=O)C1=C(C)N(Cc2ccccc2)C(=O)N[C@H]1CCc1ccccc1 ?
Nrf2 inh: inconclusive; KB-V1 MDR tox: inactive; KB-3-1 cytotox: inactive; Giardia kill: 11.2; PI4K2A inh: 4.0; A549 viability: -6.1%

What do the screens show for `CC(/C=N/NC(=O)c1ccncc1)=C\c1ccc(C(C)C)cc1`?
KB-V1 MDR tox: 10.3µM*; KB-3-1 cytotox: inactive; Giardia kill: 11.3; PI4K2A inh: -0.9; A549 viability: -5.1%

What do the screens show for `Cc1occc1-c1nnc(SCC(=O)Nc2ccccn2)n1-c1ccccc1`?
PI4K2A inh: -0.6

Results for COc1ccc(C2=NOC(C(=O)NCc3ccccn3)C2)cc1OC (centres undefined) ?
Nrf2 inh: 1.4%; KB-V1 MDR tox: inactive; KB-3-1 cytotox: inactive; Giardia kill: 1.4; PI4K2A inh: -5.8; A549 viability: 14.7%

Results for Cc1ccc(OC(C)C(=O)OCC(=O)Nc2sccc2C(N)=O)cc1 (centres undefined) ?
Nrf2 inh: inconclusive; KB-V1 MDR tox: inactive; KB-3-1 cytotox: inactive; Giardia kill: -8.5; PI4K2A inh: 8.5; A549 viability: -11.3%

How did O=C(C[n+]1ccncc1)c1cccc2ccccc12 do in these assays?
KB-V1 MDR tox: inconclusive; KB-3-1 cytotox: inactive

Results for C=CCn1c(SCC(=O)Nc2ccccc2C)nc2sc(C)c(C)c2c1=O ?
Nrf2 inh: inconclusive; KB-V1 MDR tox: inconclusive; KB-3-1 cytotox: inactive; Giardia kill: -10.1; PI4K2A inh: 6.1; A549 viability: 1.2%

Results for CN=C1S/C(=C\c2ccc(N3CCOCC3)c(F)c2)C(=O)N1C ?
Nrf2 inh: -24.0%; KB-V1 MDR tox: 16.4µM*; KB-3-1 cytotox: inconclusive; Giardia kill: -14.1; PI4K2A inh: -8.0; A549 viability: -17.0%

Results for CCC(C)CNC(=O)CN1C(=O)C2CCCCN2C(=O)c2ccccc21 (centres undefined) ?
PI4K2A inh: -2.1

How did Cc1ccccc1C(=O)N/N=C/c1cccc2ccccc12 do in these assays?
Nrf2 inh: 10.8%; KB-V1 MDR tox: inactive; KB-3-1 cytotox: inactive; Giardia kill: 8.6; PI4K2A inh: 8.6; A549 viability: -1.7%

Results for CC(=O)c1ccc(NC(=O)c2ccc(COc3ccccc3[N+](=O)[O-])o2)cc1 ?
Nrf2 inh: -29.8%; KB-V1 MDR tox: 10.3µM*; KB-3-1 cytotox: inconclusive; Giardia kill: -28.2; PI4K2A inh: 2.6; A549 viability: -3.3%

What do the screens show for `O=[N+]([O-])c1ccc(CN2CCN(c3ccccc3Cl)CC2)o1`?
Nrf2 inh: -9.4%; KB-V1 MDR tox: inactive; KB-3-1 cytotox: inactive; Giardia kill: inconclusive; PI4K2A inh: -0.6; A549 viability: -7.2%

How did CCCCS(=O)(=O)c1oc(-c2ccc(F)cc2)nc1S(=O)(=O)c1ccccc1 do in these assays?
Nrf2 inh: 20.6µM*; PI4K2A inh: 57.5; A549 viability: inconclusive

What do the screens show for `COc1cc(C)ccc1OCC(=O)Nc1ccccc1N1CCOCC1`?
Nrf2 inh: -6.8%; KB-V1 MDR tox: 5.8µM*; KB-3-1 cytotox: inactive; Giardia kill: -5.7; PI4K2A inh: -3.3; A549 viability: 1.9%

Results for Cc1nc(SCC(=O)N2CCCc3ccccc32)c2oc3ccccc3c2n1 ?
Nrf2 inh: 10.6%; KB-V1 MDR tox: 20.6µM*; KB-3-1 cytotox: inactive; Giardia kill: -1.9; PI4K2A inh: -7.1; A549 viability: -7.3%

What do the screens show for `Cc1ccc(NC(=O)/C(C#N)=C/c2cc(C)n(-c3ccc(N4CCOCC4)c([N+](=O)[O-])c3)c2C)c(C)c1`?
Nrf2 inh: inconclusive; KB-V1 MDR tox: inactive; KB-3-1 cytotox: inactive; Giardia kill: 4.6; PI4K2A inh: -4.0; A549 viability: -14.9%

How did COc1ccc(C2Nc3ccccc3C(=O)N2Cc2ccccn2)cc1COc1ccc(NC(C)=O)cc1 (centres undefined) do in these assays?
Nrf2 inh: inconclusive; A549 viability: -11.0%

What do the screens show for `Cc1cc(N2CCN(c3ccccc3)CC2)n2ncnc2n1`?
Nrf2 inh: 20.6µM*; KB-V1 MDR tox: inconclusive; KB-3-1 cytotox: inactive; Giardia kill: 7.1; PI4K2A inh: 2.1; A549 viability: -5.1%

What do the screens show for `COC(=O)c1ccc(C(=O)OC)c(NC(=S)N2CCCC(C)C2)c1` (centres undefined)?
Nrf2 inh: 9.1%; KB-V1 MDR tox: 18.4µM*; KB-3-1 cytotox: inactive; Giardia kill: 5.1; PI4K2A inh: -6.5; A549 viability: 0.8%

How did COc1ccc(C(=O)c2ccc(Cl)cc2)cc1 do in these assays?
Nrf2 inh: inconclusive; KB-V1 MDR tox: inactive; KB-3-1 cytotox: inactive; Giardia kill: 8.3; PI4K2A inh: 2.4; A549 viability: 11.7%
